This is one part of a sample in which hits are shown more often than they occur.
IDE exosite inh: displaces the probe from the exo-site of human IDE. P14735. purified IDE, FL-6b probe fluorescence polarization; hits give low values. z-score at 20 µM. 17,000 tested, 6.3% active. AID 1259349;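 active means z-score of -3 or lower, meaning strong loss of probe binding signal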;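 further: His-tagged human IDE residues 42-1019 made in E. coli with 30 nM FL-6b probe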
Target sequence (P14735 42-1019 limits assumed): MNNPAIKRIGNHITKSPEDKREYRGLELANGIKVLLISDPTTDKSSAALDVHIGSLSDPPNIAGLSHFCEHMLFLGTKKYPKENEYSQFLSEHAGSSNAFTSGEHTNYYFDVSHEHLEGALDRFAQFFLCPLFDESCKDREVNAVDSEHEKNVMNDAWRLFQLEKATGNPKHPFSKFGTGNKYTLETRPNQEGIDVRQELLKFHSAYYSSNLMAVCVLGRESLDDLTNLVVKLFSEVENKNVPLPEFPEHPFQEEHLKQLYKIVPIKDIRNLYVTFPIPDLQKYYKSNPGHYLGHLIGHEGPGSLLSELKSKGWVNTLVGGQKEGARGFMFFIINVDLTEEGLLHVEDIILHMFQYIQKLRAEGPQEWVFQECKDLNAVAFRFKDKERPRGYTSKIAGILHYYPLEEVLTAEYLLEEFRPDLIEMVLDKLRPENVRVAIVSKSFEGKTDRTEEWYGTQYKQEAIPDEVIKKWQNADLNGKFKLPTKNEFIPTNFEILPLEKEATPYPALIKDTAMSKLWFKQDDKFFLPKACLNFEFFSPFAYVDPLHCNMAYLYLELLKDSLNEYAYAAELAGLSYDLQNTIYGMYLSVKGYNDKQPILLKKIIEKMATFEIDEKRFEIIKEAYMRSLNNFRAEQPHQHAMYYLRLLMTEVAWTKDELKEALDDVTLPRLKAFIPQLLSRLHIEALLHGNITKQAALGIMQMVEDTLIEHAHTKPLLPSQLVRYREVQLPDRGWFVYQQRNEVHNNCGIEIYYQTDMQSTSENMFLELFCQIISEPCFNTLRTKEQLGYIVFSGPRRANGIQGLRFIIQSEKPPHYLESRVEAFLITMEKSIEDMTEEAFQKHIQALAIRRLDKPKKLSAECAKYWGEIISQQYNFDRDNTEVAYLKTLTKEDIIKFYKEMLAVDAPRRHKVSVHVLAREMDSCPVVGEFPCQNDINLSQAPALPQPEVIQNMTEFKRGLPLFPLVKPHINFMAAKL
* = called active by the depositor; ! = not active in a repeat.

SMILES | IDE exosite inh
COc1ccccc1NC(=O)N1CC(=O)N2[C@H](CO)[C@H](c3ccc(C#Cc4ccc(F)cc4)cc3)[C@H]2C1 | 4.1
O=C(C1CCCCC1)N1CC(=O)N2[C@H](C1)[C@@H](c1ccc(C#Cc3cccc(F)c3)cc1)[C@@H]2CO | -0.09
N#C[C@H]1[C@@H](c2ccc(C3=CCCC3)cc2)[C@@H](CO)N1S(=O)(=O)c1ccccc1 | 0.37
CCC(=O)NC[C@@H]1[C@H](c2ccc(-c3ccccc3)cc2)[C@H](CO)N1C(=O)C1CC1 | 0.12
COCC(=O)N1[C@@H](C#N)[C@@H](c2ccccc2-c2cccc(C)c2)[C@@H]1CO | 0.12
CC(C)c1cccc(NC(=O)C[C@H]2CC[C@H]3[C@@H](COc4ccc(NC(=O)NCc5ccccc5)cc4C(=O)N3C)O2)c1 | -0.35
CCCC#Cc1ccc([C@H]2[C@H]3CN(C(=O)c4ccccn4)CC(=O)N3[C@H]2CO)cc1 | 2.6
CC(C)(O)C#Cc1ccc([C@@H]2[C@@H](CO)N3CCCCN(C(=O)c4cccnc4)C[C@H]23)cc1 | 3.5
CCC(=O)N1CCCCN2[C@@H](CO)[C@H](c3ccc(C#Cc4cccnc4)cc3)[C@@H]2C1 | -5.4*
CCS(=O)(=O)N1CCCCN2[C@H](C1)[C@H](c1ccc(-c3ccccc3C)cc1)[C@@H]2CO | -0.65
COc1ccc2c3c([nH]c2c1)[C@H](CO)N(CC1CC1)CC31CCN(C(=O)Nc2cccc(F)c2)CC1 | -0.44
CN1CCN(C(=O)C[C@@H]2CC[C@H]3[C@@H](COC[C@@H](O)CN3C(=O)c3ccccc3F)O2)CC1 | 0.61
COCC(=O)N1[C@H](CO)[C@@H](c2ccccc2-c2ccc(C)cc2)[C@@H]1C#N | 1.3
Fc1ccc(-c2ccc(C3[C@H]4CNC[C@@H]3N4Cc3ccccn3)cc2)cc1 (stereo not given in full) | 5.5
CN1CCN(C(=O)C[C@@H]2CC[C@H]3[C@@H](COC[C@H](O)CN3C(=O)c3ccccc3F)O2)CC1 | 1.3
O=C(NC1CCCC1)N1CCCCN2[C@H](C1)[C@H](c1ccc(-c3ccccc3)cc1)[C@@H]2CO | -2.1
C[C@@H]1CN([C@@H](C)CO)C(=O)c2cc(NS(=O)(=O)c3cn(C)cn3)ccc2O[C@H]1CN(C)S(=O)(=O)c1ccc(F)cc1 | -0.032
COc1ccccc1-c1ccc([C@@H]2[C@@H](C#N)N(C(=O)C3CC3)[C@@H]2CO)cc1 | -17*
N#C[C@H]1[C@H](c2ccc(-c3cccnc3)cc2)[C@@H](CO)N1C(=O)C1CCOCC1 | 0.8
CC(C)NC(=O)N1CCCCN2[C@H](C1)[C@@H](c1ccc(C#C[C@@H](C)O)cc1)[C@@H]2CO | 0.85
Cc1ccccc1-c1ccc([C@H]2[C@H](CO)N3C(=O)CN(C(=O)Cc4ccccn4)C[C@@H]23)cc1 | -14*
COCC(=O)N1CC(=O)N2[C@H](CO)[C@@H](c3ccc(C#Cc4cccc(OC)c4)cc3)[C@@H]2C1 | -4.5*
OC[C@@H]1[C@@H](c2ccc(-c3cccc(F)c3)cc2)[C@H]2CN(Cc3cncnc3)CCCCN12 | 0.53
OC[C@@H]1[C@H](c2ccc(C#Cc3ccccc3)cc2)[C@H]2CN(Cc3cncnc3)CCCCN12 | -8.5*
O=C(C1CCCC1)N1CC(=O)N2[C@H](CO)[C@H](c3ccc(-c4ccccc4F)cc3)[C@@H]2C1 | -3.6*
SMILES | IDE exosite inh
N#C[C@@H]1[C@@H](c2ccc(C#CC3CC3)cc2)[C@H](CO)N1C(=O)Cc1ccccn1 | 3
O=C([C@@H]1[C@@H](CO)[C@@H]2Cn3c(cccc3=O)[C@H]1N2S(=O)(=O)c1ccccc1F)N1CCCCC1 | -0.11
O=C(C[C@H]1CC[C@@H]2[C@H](COC[C@H](O)CN2CC2CCOCC2)O1)NCc1ccc(Cl)cc1 | -1.2
N#Cc1ccc(-c2ccc([C@H]3[C@H](CO)N4C(=O)CNC[C@@H]34)cc2)cc1 | -0.069
C[C@@H]1CN([C@@H](C)CO)C(=O)c2cc(NC(=O)C3CC3)ccc2O[C@@H]1CN(C)S(=O)(=O)c1ccccc1 | 0.11
Cc1ccccc1S(=O)(=O)N1CCCCN2[C@H](CO)[C@H](c3ccc(-c4cccnc4)cc3)[C@@H]2C1 | 0.85
CCN(C[C@@H]1[C@H](c2ccccc2)[C@@H](CO)N1C(=O)COC)S(C)(=O)=O | -0.53
O=C(c1ccccn1)N1CC(=O)N2[C@H](CO)[C@H](c3ccc(C#Cc4ccccc4)cc3)[C@@H]2C1 | -5.8*
COc1cccc(C#Cc2ccc([C@H]3[C@H](CO)N4C(=O)CN(C(=O)Cc5cccnc5)C[C@@H]34)cc2)c1 | -4.1*
O=C(N[C@H]1C=C[C@@H](CC(=O)N2CCN(c3ccccc3)CC2)O[C@@H]1CO)c1ccccc1 | 1.8
O=C(C[C@@H]1CC[C@@H]2[C@H](COC[C@@H](O)CN2C(=O)c2ccc3c(c2)OCO3)O1)NC1CCC1 | 0.25
O=C(C[C@H]1CC[C@H]2[C@@H](COC[C@@H](O)CN2Cc2cc(F)cc(F)c2)O1)Nc1nccs1 | -2.9
O=C(Nc1ccccc1F)N1CCCCN2[C@H](C1)[C@H](c1ccc(C3=CCCC3)cc1)[C@@H]2CO | 4.4
CC(=O)N1CCCCN2[C@@H](CO)[C@H](c3ccc(-c4ccncc4)cc3)[C@@H]2C1 | 4.1
O=C(CC1CC1)N1CC(=O)N2[C@@H](CO)[C@H](c3ccc(/C=C/c4ccccc4)cc3)[C@@H]2C1 | -5*
Cc1ccccc1-c1ccc([C@@H]2[C@@H](CO)N3CCCCN(S(=O)(=O)c4cn(C)cn4)C[C@H]23)cc1 | -2.2
N#Cc1ccc(-c2ccc(C3[C@@H]4CN(C(=O)c5ccccn5)C[C@H]3N4)cc2)cc1 (stereo not given in full) | 2.8
O=C(c1cnccn1)N1CC(=O)N2[C@H](CO)[C@@H](c3ccc(C4=CCCCC4)cc3)[C@H]2C1 | 0.26
CC(=O)N(CC1CCC1)C[C@@H]1N[C@@H](CO)[C@H]1c1ccc(C2=CCCC2)cc1 | -2.4
CO[C@@H]1CN(C)C(=O)c2cc(NC(=O)Nc3c(C)noc3C)ccc2OC[C@@H](C)NC[C@@H]1C | -0.55
O=C(c1ccccn1)N1CC(=O)N2[C@H](C1)[C@H](c1ccc(C#CCc3ccccc3)cc1)[C@@H]2CO | 0.049
O=C(Nc1ccccc1F)N1CC(=O)N2[C@H](C1)[C@H](c1ccc(-c3cccnc3)cc1)[C@@H]2CO | -0.48
CCCN1[C@H](C(=O)NCCCN2CCOCC2)[C@@H](CO)[C@@H]2Cn3c(ccc(-c4ccncc4)c3=O)[C@@H]21 | -0.22
CC(=O)NC[C@@H]1[C@@H](c2ccc(C3=CCCC3)cc2)[C@@H](CO)N1C(=O)NC(C)C | 2
COc1ccccc1-c1ccc([C@@H]2[C@H]3CN(C(=O)c4cccnc4)CCCCN3[C@H]2CO)cc1 | -4.7*
CN1C(=O)c2cc(NC(=O)c3ccccc3Cl)ccc2OC[C@H]2O[C@@H](CC(=O)Nc3ccc4c(c3)CCC4)CC[C@@H]21 | -1.1
CCCNC(=O)N1C[C@@H]2N[C@H](C1)C2c1ccc(-c2ccccc2C)cc1 (stereo not given in full) | -7.8*!
COc1cccc(NC(=O)N2CC(=O)N3[C@@H](CO)[C@@H](c4ccc(C#CCC5CCCC5)cc4)[C@@H]3C2)c1 | -1.3
